CYP2C19 activ = activators of human cytochrome P450 2C19 | P33261 | recombinant CYP2C19, luciferin-H EGE luminescence; active compounds read high; 0 = fully inhibited enzyme, 1 = untreated enzyme | activation factor at 5 µM | 96,000 tested, under 10 active;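 active means activation factor of at least 2 at 5 µM in the primary screen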;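 further: 0 = wells with 2.5 mM tranylcypromine and 1 = vehicle-only wells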
Target sequence (P33261 whole entry, looked up): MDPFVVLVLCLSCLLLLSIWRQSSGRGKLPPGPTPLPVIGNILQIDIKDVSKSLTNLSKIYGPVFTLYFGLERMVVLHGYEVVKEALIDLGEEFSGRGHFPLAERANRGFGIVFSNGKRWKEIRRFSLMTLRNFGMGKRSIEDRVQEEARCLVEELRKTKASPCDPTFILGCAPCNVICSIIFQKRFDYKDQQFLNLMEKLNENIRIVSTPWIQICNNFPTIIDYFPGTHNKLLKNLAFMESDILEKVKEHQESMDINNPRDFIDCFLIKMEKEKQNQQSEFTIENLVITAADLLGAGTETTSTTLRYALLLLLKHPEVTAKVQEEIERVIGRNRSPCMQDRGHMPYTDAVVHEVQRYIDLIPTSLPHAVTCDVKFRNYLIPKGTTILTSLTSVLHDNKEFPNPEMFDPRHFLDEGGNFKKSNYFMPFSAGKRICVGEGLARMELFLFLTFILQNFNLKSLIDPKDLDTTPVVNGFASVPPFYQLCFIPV
CYP2C9 inh = inhibitors of human CYP2C9. 96,000 tested, 20% active. inhibition, % at 5 µM. AID 777. CYP2C9 Supersomes, luciferin-H conversion, luminescence;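 active means blocking of liver enzyme CYP2C9 beyond about 50% at 5 µM, limit read from the data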
PostGolgi ctrl = inhibits growth of the yeast control strain. efflux-deficient yeast background strain, growth absorbance A615, 16 h. inhibition, % at 10 µM. 98,000 tested, 5% active
CYP2C9 act = increases human cytochrome P450 2C9 activity | recombinant CYP2C9, luciferin-H conversion, luminescence; active compounds read high; factor 1 = untreated enzyme, 0 = blocked | P11712 | activation factor at 5 µM | 96,000 tested, 1.4% active | AID 1024;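 active means activation factor of 2 or more for CYP2C9 at a 5 µM dose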;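 further: 0 = sulfaphenazole-blocked wells and 1 = vehicle-only wells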
CYP2C19 inh = blocks human cytochrome P450 2C19. AID 778. 96,000 tested, 21% active. CYP2C19 Supersomes, luciferin-H EGE luminescence, 30 min. inhibition, % at 5 µM;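 active means CYP2C19 inhibition above a set limit at 5 µM in the primary screen, cut at about 50% in these data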;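 further: plate controls were negative control wells for no effect and 2.5 mM tranylcypromine positive control for full effect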
PostGolgi yeast = growth inhibition of a yeast mutant, post-Golgi transport screen. post-Golgi transport phenotypic cell assay. inhibition, % at 10 µM. 98,000 tested, 0.9% active;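 further: yeast cells grown in 1536-well plates; yeast grown about 18 h at 30C before absorbance read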
An asterisk follows results filed as active; x = not tested or not shown. Hits are enriched below; roughly 32% of the tested compounds scored in any of these assays. Unless noted, no stated cut-off is given here; in the data, active means inhibition above about 30%; inactive means the rest.

SMILES | CYP2C19 activ | CYP2C9 inh | PostGolgi ctrl | CYP2C9 act | CYP2C19 inh | PostGolgi yeast
CC(C)(C)C(=O)Nc1ccc(C(=O)NNC(=O)Cc2ccccc2)cc1 | 1.1 | -25 | 4 | 1.3 | -8 | -1
Cc1noc(C)c1CSc1nc2sc(C)c(C)c2c(=O)n1C1CCCC1 | 0.7 | 90* | -3 | 0.1 | 29 | 7
Cc1ccc(OCCCN2CCCC2)c(C)c1 | 0.8 | 2 | 5 | 1 | 16 | 17
Cc1ccc(NC(=O)CCc2c(C)nc3ncnn3c2C)nc1 | 1.1 | 15 | 5 | 0.8 | -6 | 2
Cc1ccc(/C=C/C(=O)c2cc(Br)ccc2OC(=O)c2ccco2)cc1 | 0.2 | 76* | 28 | 0.2 | 83* | -2
O=C(Nc1nc(=O)c2ccccc2s1)c1ccc(Cl)cc1 | 0.4 | 39 | 13 | 0.6 | 62* | -7
CCOC(=O)C1CCCN(Cc2nc(N)nc(Nc3ccc(OC)cc3)n2)C1 (configuration not stated) | 0.7 | 4 | 13 | 1 | 33 | 9
COc1ccc(C(CC(=O)O)NC(=O)c2ccccc2)cc1OC (configuration not stated) | 1.1 | -14 | -2 | 1.1 | -8 | -3
O=C(CS(=O)(=O)c1ccccc1)c1ccc2c(c1)OCCO2 | 0.3 | -84 | 23 | 1.8 | 70* | 4
COC(=O)C1C(=O)C=C(N2CCOCC2)CC1(C)C (configuration not stated) | 1.2 | -19 | -11 | 1.2 | -16 | 29
CCCc1[nH]c(=O)c(C#N)c2c1CCCC2 | 1 | 14 | 0 | 0.9 | -1 | 4
Cc1c(C(=O)/C=C/c2cccs2)oc2ccc(F)cc12 | 0.7 | 19 | 7 | 0.8 | 30 | -4
CC(=O)C1C(c2ccncc2)NC(=O)NC1(O)C(F)(F)F (configuration not stated) | x | x | 1 | x | x | 6
CC(C)c1[nH]nc2c1C(C(C)C)C(C#N)=C(N)O2 (configuration not stated) | 0.4 | -11 | 6 | 1.1 | 59* | -2
Cc1c(-c2ccccc2)nc(N)c(C#N)c1-c1ccco1 | 0.3 | 45 | 4 | 0.5 | 69* | -4
Cc1ccc(C(=O)CN2CCC(NC(=O)C3CCCCC3)CC2)cc1 | 0.7 | 48 | 0 | 0.5 | 26 | -4
CC1CN(S(=O)(=O)c2ccc(NC(=O)c3ccco3)cc2)CC(C)O1 (configuration not stated) | 0.8 | 50 | 4 | 0.5 | 18 | 14
CC(C)CCn1nnnc1C(c1ccc(F)cc1)N1CCC(C(N)=O)CC1 (configuration not stated) | 1 | 28 | 2 | 0.7 | -1 | 2
COCCNC(=O)CC(c1ccccc1)c1ccccc1 | 0.5 | 36 | 1 | 0.6 | 52* | -7
c1ccc(CNn2c(N3CCOCC3)nc3ccccc32)cc1 | 0.3 | 5 | -2 | 0.9 | 70* | 0
Cc1cc(C)cc(NCC(=O)Nc2c(C)cccc2C)c1 | 0.6 | 13 | 37* | 0.9 | 37 | 3
COc1ccc(-c2ccc(SCC(=O)N3CCCC3)nn2)cc1OC | 1.1 | -6 | 8 | 1.1 | -6 | -6
COc1ccc(-c2c(NC(=O)C(C)C)n(C)c3ccccc3c2=O)cc1 | 0.5 | 35 | 4 | 0.6 | 47 | -11
COc1ccc(CC(=O)OCC(=O)Nc2c(C)n(C)n(-c3ccccc3)c2=O)cc1 | 1.2 | -18 | 10 | 1.2 | -23 | -4
CCC(=O)Nc1nnc(-c2ccncc2)s1 | 0.2 | 38 | 3 | 0.6 | 75* | 0
SMILES | CYP2C19 activ | CYP2C9 inh | PostGolgi ctrl | CYP2C9 act | CYP2C19 inh | PostGolgi yeast
CCOc1cc(NC(=O)C2CC2)c(OCC)cc1NC(=O)c1cccnc1 | 0 | 27 | x | 0.7 | 97* | x
Cc1ccc(-n2c(SCC(=O)NCC3CCCO3)nnc2-c2ccoc2C)cc1 (configuration not stated) | 0.2 | 24 | 20 | 0.8 | 85* | -9
O=C(Nc1ccc2c(c1)oc1ccccc12)c1ccc(Br)o1 | 0.8 | -16 | -4 | 1.2 | 18 | 0
O=C(NCc1ccc(F)cc1)c1ccc(CS(=O)(=O)Cc2ccccc2F)o1 | 0.7 | -8 | 8 | 1.1 | 30 | -4
CCC(c1nc2ccccc2c(=O)n1CCCn1ccnc1)N1C(=O)c2ccccc2C1=O (configuration not stated) | 0.1 | 85* | 12 | 0.1 | 93* | -7
CCn1c(=O)c2cc(S(=O)(=O)NC3CCCCC3)ccc2n(CC)c1=O | 0.5 | 53* | 24 | 0.5 | 49 | -5
Cn1cnnc1SC(C(=O)Nc1cccc(C(F)(F)F)c1)c1ccccc1 (configuration not stated) | 0.3 | 73* | 8 | 0.3 | 71* | 2
CCN=C1SC(C(=O)Nc2cccc(C)c2)CC(=O)N1CC (configuration not stated) | 0.2 | -141 | 21 | 2.4* | 80* | 8
COc1ccccc1NC(=O)CN(Cc1ccco1)C(=O)c1cccs1 | 0.8 | 27 | 8 | 0.7 | 16 | 12
Cc1cc(C)cc(N(CC(=O)NCc2ccco2)C(=O)CCC(=O)Nc2ccccn2)c1 | 0.4 | 24 | 2 | 0.8 | 61* | 2
CC(C)(C)CNc1cc(N2CCCC2)ccc1[N+](=O)[O-] | 1 | 29 | 9 | 0.7 | 4 | -8
Cn1c(=O)c2nc(NCc3ccccc3)cnc2n(C)c1=O | 0.3 | 73* | -1 | 0.3 | 74* | 35*
CCc1ccccc1NC(=O)CSc1nc2c(c(-c3ccco3)c1C#N)CCCC2 | 0.1 | 34 | -2 | 0.7 | 88* | 0
CSc1oc(-c2ccco2)nc1S(=O)(=O)c1ccccc1 | 0.7 | -193 | -1 | 2.9* | 27 | 7
CCN(CC)C(=O)CSC1=Nc2ccccc2C2=NC(Cc3c[nH]c4ccccc34)C(=O)N12 (configuration not stated) | 0.8 | 50 | 34* | 0.5 | 24 | -8
Cc1csc2ncc(C(=O)Nc3ccc4c(c3)OCCO4)c(=O)n12 | 0.9 | -16 | x | 1.2 | 6 | x
COc1ccc(O)c(-c2cn[nH]c2-c2cccs2)c1 | 0 | 88* | 8 | 0.1 | 99* | -3
CCc1cc(OCCCSc2nc(C)cc(=O)[nH]2)ccc1Cl | 0.3 | 9 | 13 | 0.9 | 70* | 12
CCOC(=O)C1CCN(C(=O)NC23CC4CC(CC(C4)C2)C3)CC1 | 0.5 | 11 | 13 | 0.9 | 48 | 2
COc1ccc(NC(=O)N2CCC(c3nc(-c4cccs4)no3)CC2)cc1 | 0.3 | 55* | -4 | 0.5 | 69* | 15
O=C(c1cnc(N2CCN(c3ncccn3)CC2)c2ccccc12)N1CCN(c2ccccn2)CC1 | 0.3 | 80* | 29 | 0.2 | 68* | -4
COc1ccc2c(c1)cc(C)c1nnc(SCC(=O)N3CCN(C(=O)c4ccco4)CC3)n12 | 1 | -1 | x | 1 | -4 | x
COc1cccc(/C=N/NC(=O)CCc2c(C)n[nH]c2C)c1 | 0.7 | 11 | 15 | 0.9 | 26 | -3
Oc1ccc(N=Nc2n[nH]c(-c3ccc(Cl)cc3)n2)cc1 | 0.8 | -104 | 19 | 2* | 20 | 0
CCc1ccc(-c2nc(CN3CCCC(C(=O)NCCc4ccc(OC)c(OC)c4)C3)c(C)o2)cc1 (configuration not stated) | 0.8 | 54* | 3 | 0.5 | 18 | 7
COc1ccccc1NC(=O)Nc1ccnn1Cc1cccs1 | 0.4 | 30 | 0 | 0.7 | 63* | -9

High-throughput results deposited in PubChem by several laboratories.
